What all share (conditions): tags: N-GST (pGEX-6P-1, kept); dsDNA, one strand shown
In one assay the target is T1, Croc (Drosophila melanogaster, UniProt P32027 54-175).
T1 sequence: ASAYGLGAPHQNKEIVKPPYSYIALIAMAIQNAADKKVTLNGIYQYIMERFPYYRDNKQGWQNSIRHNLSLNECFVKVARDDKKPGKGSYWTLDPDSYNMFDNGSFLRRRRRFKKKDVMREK
In words: FP; 20 mM Tris-acetate pH 7.0, 50 "nM" NaCl as printed (probably mM), 0.01% Tween 20, 0.1 mM DTT; conventional titration.

Another assay concerns the target T2, Pan (Drosophila melanogaster, UniProt P91943 258-356).
T2 sequence: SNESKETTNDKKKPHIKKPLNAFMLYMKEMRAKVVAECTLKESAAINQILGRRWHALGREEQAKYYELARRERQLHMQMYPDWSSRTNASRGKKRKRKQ
The assay can be described thus: FP; 33 mM phosphate pH 7.0, 90 mM NaCl, 0.01% Tween 20, 0.1 mM DTT, 0.5% agarose; room temperature.

For another assay, the target named is T3, Ems (Drosophila melanogaster, UniProt P18488 373-462).
T3 sequence: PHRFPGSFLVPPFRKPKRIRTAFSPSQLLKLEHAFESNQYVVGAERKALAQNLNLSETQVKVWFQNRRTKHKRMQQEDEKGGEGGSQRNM
The assay is described as above.

In the next assay the target is T4, Hkb (Drosophila melanogaster, UniProt Q9VN10 181-296).
T4 sequence: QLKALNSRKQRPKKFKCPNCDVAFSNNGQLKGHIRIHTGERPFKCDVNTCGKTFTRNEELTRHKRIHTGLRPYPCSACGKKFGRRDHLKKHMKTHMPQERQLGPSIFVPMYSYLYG
The assay is described as above.

The next assay deals with T5, EcR (Drosophila melanogaster, UniProt P34021 251-348).
T5 sequence: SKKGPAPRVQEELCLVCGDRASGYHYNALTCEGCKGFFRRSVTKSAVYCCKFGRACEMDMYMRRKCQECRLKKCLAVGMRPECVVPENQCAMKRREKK
Described as above.

In a further assay the target is Gsc (Drosophila melanogaster, UniProt P54366 267-356). The assay is described as above.
Gsc, sequence (P54366 267-356): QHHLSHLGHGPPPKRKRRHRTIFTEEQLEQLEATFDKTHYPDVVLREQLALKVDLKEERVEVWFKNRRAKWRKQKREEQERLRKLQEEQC
A further assay deals with T6, Slp1-FL (Drosophila melanogaster, UniProt P32030).
T6 sequence: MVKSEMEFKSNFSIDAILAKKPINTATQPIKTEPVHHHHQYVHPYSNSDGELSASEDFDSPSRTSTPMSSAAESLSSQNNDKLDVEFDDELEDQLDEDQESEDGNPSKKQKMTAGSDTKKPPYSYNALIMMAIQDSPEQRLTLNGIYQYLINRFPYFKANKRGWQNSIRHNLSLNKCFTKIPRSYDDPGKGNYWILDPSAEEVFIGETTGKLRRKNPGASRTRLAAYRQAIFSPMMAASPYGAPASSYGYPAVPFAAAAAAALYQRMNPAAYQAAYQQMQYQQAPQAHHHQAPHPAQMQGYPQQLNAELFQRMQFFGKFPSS
The description is as above.

For the sequence TTAGATTAATATA, the binding signal with Croc was 109 Kd / Kd of best base at the position.
Consider AGTCTCTGATAAA, for which the binding signal with Pan was 9.73 Kd / Kd of best base at the position.
As to AGTCTTTGATCAA, the binding signal in the assay with Pan is 2.02 Kd / Kd of best base at the position.
Same read-out and setting: then AGTCTTTGTTAAA, with 4.66 Kd / Kd of best base at the position; and GGTCTTTGATAAA, with 1.08 Kd / Kd of best base at the position; and AGTCTTTGAGAAA, with 1.72 Kd / Kd of best base at the position.
With AGTCTTTGATAAC, the binding signal with Pan is 4.04 Kd / Kd of best base at the position.
For AGTCTTTGATATA, in the assay with Pan, the binding signal is 1.14 Kd / Kd of best base at the position.
As for AGTCTTAGATAAA, in the assay with Pan, the binding signal is 10.4 Kd / Kd of best base at the position.
For AGTCATTGATAAA, in the assay with Pan, the binding signal is 7.68 Kd / Kd of best base at the position.
Still for that read-out and setting: to AGTCTTTCATAAA belongs 8.7 Kd / Kd of best base at the position; to AGTCTGTGATAAA, 7.87 Kd / Kd of best base at the position.
On to ACTCTTTGATAAA, for which, in the assay with Pan, the binding signal is 1.97 Kd / Kd of best base at the position.
Consider AGTTTTTGATAAA, for which the binding signal with Pan is 5.89 Kd / Kd of best base at the position.
Turning to AGACTTTGATAAA, the binding signal in the assay with Pan is 1.18 Kd / Kd of best base at the position.
AGTGTTTGATAAA: in the assay with Pan, the binding signal is 2.49 Kd / Kd of best base at the position.
With AGTCTTTAATAAA, in the assay with Pan, the binding signal is 4.58 Kd / Kd of best base at the position.
Consider AGTCTTTGATGAA, for which the binding signal in the assay with Pan was 1.49 Kd / Kd of best base at the position.
With AGTCTTTGGTAAA, the binding signal with Pan was 1.21 Kd / Kd of best base at the position.
Same read-out and setting: to AATCTTTGATAAA belongs 6.88 Kd / Kd of best base at the position.
As to AGTCTTTGATAAA, the Kd – broadly, the free concentration of one partner at which half of the binding sites on the other are occupied at equilibrium, for simple one-to-one binding – in the assay with Pan is around 73 nM.
Take AGTCTTTGATTAA: the binding signal in the assay with Pan was 1.63 Kd / Kd of best base at the position.
Regarding AGTCTATGATAAA, the binding signal with Pan is 8.1 Kd / Kd of best base at the position.
Turning to AGGCTTTGATAAA, the binding signal in the assay with Pan is 4.74 Kd / Kd of best base at the position.
Still for that read-out and setting: to AGTCTTTGCTAAA belongs 2.06 Kd / Kd of best base at the position.
Still for that read-out and setting: to AGCCTTTGATAAA belongs 2.89 Kd / Kd of best base at the position.
Still for that read-out and setting: then AGTCTTTGATAGA, with 1.78 Kd / Kd of best base at the position; and AGTCCTTGATAAA, with 5.41 Kd / Kd of best base at the position.
As to TGTCTTTGATAAA, in the assay with Pan, the binding signal is 1.34 Kd / Kd of best base at the position.
Still for that read-out and setting: then AGTCGTTGATAAA, with 9.13 Kd / Kd of best base at the position; and AGTCTTTGAAAAA, with 2.52 Kd / Kd of best base at the position; and AGTCTTTGATACA, with 2.07 Kd / Kd of best base at the position.
With CACGTATTTAGCTCA, in the assay with Ems, the binding signal was 11.1 Kd / Kd of best base at the position.
On to AGTCTTCGATAAA, for which the binding signal with Pan was 7.5 Kd / Kd of best base at the position.
Consider AGTATTTGATAAA, for which the binding signal with Pan was 5.89 Kd / Kd of best base at the position.
For the sequence AGTCTTTTATAAA, the binding signal in the assay with Pan was 3.15 Kd / Kd of best base at the position.
Consider CACGTAGTTAGCTCA, for which the binding signal with Ems was 74.7 Kd / Kd of best base at the position.
For AGTCTTGGATAAA, the binding signal with Pan was 5.87 Kd / Kd of best base at the position.
Turning to AGTCTTTGATAAT, in the assay with Pan, the binding signal was 1.35 Kd / Kd of best base at the position.
On the same count and under the same terms, to AGTCTTTGATAAG belongs 3.01 Kd / Kd of best base at the position.
Take CACGTAATTCGCTCA: the binding signal with Ems was 43.1 Kd / Kd of best base at the position.
On to CACATAATTAGCTCA, for which the binding signal in the assay with Ems is 1.34 Kd / Kd of best base at the position.
With AAGGGGCTTGAT, in the assay with Hkb, the binding signal was 235 Kd / Kd of best base at the position.
For the sequence AAGGGCCGTGAT, the binding signal with Hkb is 107 Kd / Kd of best base at the position.
For the sequence GAATGACCCCTAT, in the assay with EcR, the binding signal is 1.25 Kd / Kd of best base at the position.
Sequence AATTAATCCGAT came in with a Kd with Gsc of around 3.8 nM.
With CCGTGTTTACACTTA, the binding signal with Slp1-FL was 1.25 Kd / Kd of best base at the position.
Same read-out and setting: then ACGTGTATACACTTA, with 19.4 Kd / Kd of best base at the position; and ACTTGTTTACACTTA, with 1.09 Kd / Kd of best base at the position.
Take TCGTGTTTACACTTA: the binding signal with Slp1-FL was 1.19 Kd / Kd of best base at the position.
Regarding ACGTCTTTACACTTA, in the assay with Slp1-FL, the binding signal is 68.8 Kd / Kd of best base at the position.
The same measure, in the same setting: then ACGTGTTTACACTGA, with 1.18 Kd / Kd of best base at the position; and ACGTGTTTACACCTA, with 2.68 Kd / Kd of best base at the position.
With ACGTGTTTACAGTTA, the binding signal in the assay with Slp1-FL was 2.11 Kd / Kd of best base at the position.
As for ACGTGTTTACACTTT, the binding signal with Slp1-FL is 1.35 Kd / Kd of best base at the position.
ACGTGTTTACACGTA: the binding signal with Slp1-FL was 2.9 Kd / Kd of best base at the position.
As for ACGTGTTTAAACTTA, in the assay with Slp1-FL, the binding signal was 44.8 Kd / Kd of best base at the position.
On to ACGTGTTCACACTTA, for which the binding signal with Slp1-FL was 37.4 Kd / Kd of best base at the position.
As for ACGAGTTTACACTTA, the binding signal in the assay with Slp1-FL was 30.1 Kd / Kd of best base at the position.
The same measure, in the same setting: to ACGTGTCTACACTTA belongs 22.3 Kd / Kd of best base at the position.

These data come from PMC5913336, “True equilibrium measurement of transcription factor-DNA binding affinities using automated polarization microscopy”.
